Test results: PubChem BioAssay
The source made the active and inactive calls.

What was measured:
[1] = optical density shifts of acrAB sulA E. coli – strain DRC41, OD650, 48 h, E. coli filamentation inducer project, primary screen (AID 1152); conditions: higher = more signal, called active from +8 up or from −8 down;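 note: E. coli MC1000 strain DRC41 lacking acrAB efflux pump and sulA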
[2] = probe aLefty1 binding on compound microarray – biochemical, small-molecule microarray, 635/667 nm fluorescence, primary screen (AID 1153); conditions: higher = more signal;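 note: score merges spot fluorescence with signal-to-noise ratio from the scanned slide images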
[3] = plasmodial surface anion channel blockers, osmotic lysis – cell-based, P. falciparum Indochina, OD700, 1 h, primary screen (AID 1154); conditions: P. falciparum Indochina infected RBC osmotic lysis, higher = more signal, called active from +8 up or from −8 down
[4] = plasmodial surface anion channel blockers, osmotic lysis – cell-based, P. falciparum Indochina, OD700, 2 h, primary screen (AID 1155);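 note: lysis reports solute entry through the parasite surface anion channel PSAC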; conditions: P. falciparum Indochina infected erythrocytes, higher = more signal, called active from +8 up or from −8 down
[5] = changes in parasitized red cell lysis, either direction – P. falciparum Indochina, OD700, 3 h, PSAC antagonist project, primary screen (AID 1156); conditions: P. falciparum-infected erythrocytes, osmotic lysis, higher = more signal, called active from +8 up or from −8 down
[6] = plasmodial surface anion channel blockers, osmotic lysis – cell-based, P. falciparum Indochina, OD700, 18 h, primary screen (AID 1157); conditions: P. falciparum Indochina infected erythrocytes, osmotic lysis OD700, 18 h; higher = more signal, called active from +8 up or from −8 down
[7] = S6 kinase pathway phospho-S6 level changes – cell-based, A549, cytoblot, luminescence, serum-stimulated, primary screen (AID 1158); conditions: 5 h, higher = more signal;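 note: serum-stimulated A549 lung adenocarcinoma cells; signal is phosphorylated S6 detected by cytoblot immunostaining with HRP secondary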
[8] = biological target: NADPH oxidase 2 (Homo sapiens) (UniProt P04839); test: compounds shifting NOX2 Amplex Red fluorescence – cell-based, HEK293-NOX2, PMA-stimulated, NOX inhibitor project, primary screen (AID 1159); conditions: 45 min, higher = more signal, called active from +8 up or from −8 down; note: test concentration not given here
[9] = biological target: NADPH oxidase 4 (Homo sapiens) (UniProt Q9NPH5); test: compounds shifting NOX4 Amplex Red fluorescence – cell-based, HEK293-NOX4, tetracycline-induced, NOX inhibitor project, primary screen (AID 1160); conditions: HEK293-NOX4, Amplex Red H2O2 fluorescence, 45 min; higher = more signal, called active from +8 up or from −8 down
[10] = biological target: NADPH oxidase 5 (Homo sapiens) (UniProt Q96PH1); test: compounds shifting NOX5 Amplex Red fluorescence – cell-based, HEK293-NOX5, NOX inhibitor project, primary screen (AID 1161); conditions: HEK293-NOX5, ionomycin, 45 min, higher = more signal
Sequence of NADPH oxidase 5 (Homo sapiens) (Q96PH1 whole entry, looked up): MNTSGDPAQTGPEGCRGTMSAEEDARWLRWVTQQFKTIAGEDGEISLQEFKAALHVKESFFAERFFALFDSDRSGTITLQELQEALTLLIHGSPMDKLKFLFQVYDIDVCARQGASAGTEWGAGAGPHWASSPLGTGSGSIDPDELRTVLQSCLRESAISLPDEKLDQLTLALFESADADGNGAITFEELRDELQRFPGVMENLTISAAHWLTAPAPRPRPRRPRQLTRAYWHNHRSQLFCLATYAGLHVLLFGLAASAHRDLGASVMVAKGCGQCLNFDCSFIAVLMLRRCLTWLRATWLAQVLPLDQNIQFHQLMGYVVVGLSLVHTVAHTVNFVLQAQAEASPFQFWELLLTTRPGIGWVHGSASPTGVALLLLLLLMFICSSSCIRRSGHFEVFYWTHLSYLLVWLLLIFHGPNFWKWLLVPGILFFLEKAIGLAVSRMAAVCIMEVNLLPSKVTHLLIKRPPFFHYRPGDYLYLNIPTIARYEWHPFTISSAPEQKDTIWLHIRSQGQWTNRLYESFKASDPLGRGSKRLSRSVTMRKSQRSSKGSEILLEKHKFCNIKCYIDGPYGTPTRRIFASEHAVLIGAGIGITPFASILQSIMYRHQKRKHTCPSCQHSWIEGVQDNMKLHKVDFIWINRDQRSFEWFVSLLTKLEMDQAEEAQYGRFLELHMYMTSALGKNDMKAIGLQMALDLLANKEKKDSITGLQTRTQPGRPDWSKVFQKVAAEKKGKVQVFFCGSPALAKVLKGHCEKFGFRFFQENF

Sequence of NADPH oxidase 2 (Homo sapiens) (P04839 whole entry, looked up): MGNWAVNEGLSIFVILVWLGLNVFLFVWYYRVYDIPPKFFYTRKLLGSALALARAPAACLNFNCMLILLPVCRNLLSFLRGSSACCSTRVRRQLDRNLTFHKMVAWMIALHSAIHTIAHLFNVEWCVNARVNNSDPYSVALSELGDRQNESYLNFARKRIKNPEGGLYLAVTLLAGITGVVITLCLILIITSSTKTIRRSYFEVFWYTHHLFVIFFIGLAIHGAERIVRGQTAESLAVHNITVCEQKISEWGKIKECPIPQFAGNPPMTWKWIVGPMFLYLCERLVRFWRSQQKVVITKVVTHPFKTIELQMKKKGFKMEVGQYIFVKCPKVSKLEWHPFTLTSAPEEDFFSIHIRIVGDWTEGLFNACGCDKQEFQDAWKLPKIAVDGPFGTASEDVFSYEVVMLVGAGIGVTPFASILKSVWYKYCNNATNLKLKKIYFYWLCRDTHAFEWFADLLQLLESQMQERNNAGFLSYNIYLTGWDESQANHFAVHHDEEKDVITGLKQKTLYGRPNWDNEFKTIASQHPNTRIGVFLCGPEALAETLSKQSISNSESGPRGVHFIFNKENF
Sequence of NADPH oxidase 4 (Homo sapiens) (Q9NPH5 whole entry, looked up): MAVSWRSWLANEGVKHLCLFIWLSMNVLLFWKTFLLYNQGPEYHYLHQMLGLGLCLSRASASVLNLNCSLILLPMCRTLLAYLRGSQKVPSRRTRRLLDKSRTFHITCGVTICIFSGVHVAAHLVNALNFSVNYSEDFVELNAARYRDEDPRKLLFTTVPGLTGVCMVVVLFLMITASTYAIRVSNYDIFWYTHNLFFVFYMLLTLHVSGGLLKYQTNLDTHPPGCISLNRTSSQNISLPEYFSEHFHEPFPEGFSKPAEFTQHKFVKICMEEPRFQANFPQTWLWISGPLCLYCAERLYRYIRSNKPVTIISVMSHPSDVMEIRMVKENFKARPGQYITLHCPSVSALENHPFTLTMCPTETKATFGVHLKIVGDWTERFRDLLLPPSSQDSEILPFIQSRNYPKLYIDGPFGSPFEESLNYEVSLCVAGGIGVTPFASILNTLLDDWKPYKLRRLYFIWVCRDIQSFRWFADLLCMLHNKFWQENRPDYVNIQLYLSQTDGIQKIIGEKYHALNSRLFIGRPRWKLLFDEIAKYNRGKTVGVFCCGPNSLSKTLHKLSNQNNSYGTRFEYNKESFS

SMILES | z-score [1] | composite z-score [2] | z-score [3] | z-score [4] | z-score [5] | z-score [6] | z-score [7] | z-score [8] | z-score [9] | z-score [10]
COc1cccc(C)c1NC(=O)O[C@H]1[C@H](OC(=O)Nc2ccccc2-c2ccccc2)[C@@H](OC(=O)Nc2ccccc2-c2ccccc2)[C@@H](OC)O[C@@H]1CO | -1.33 (inactive) | 0.406 | 2.54 (inactive) | 1.13 (inactive) | -0.857 (inactive) | 0.937 (inactive) | -0.338 | -3.62 (inactive) | -1.2 (inactive) | -1.72
COC(=O)[C@@]1(Cc2ccc(F)cc2)[C@@H]2C(=CC(=O)[C@H]2CC(=O)C(=O)N2CCCC2)CN1C(=O)c1ccccc1 | -1.18 (inactive) | 1.45 | 3.94 (inactive) | -0.607 (inactive) | -2.12 (inactive) | -1.03 (inactive) | 1.84 | -3.72 (inactive) | -5.14 (inactive) | -4.38
[N-]=[N+]=NCc1ccccc1[C@H]1OC(c2ccc(OCCCO)cc2)=N[C@@]1(Cc1ccccc1N=[N+]=[N-])C(=O)O | -1.17 (inactive) | 0.479 | 22.2 (active) | 3.83 (inactive) | 0.0591 (inactive) | 0.395 (inactive) | -0.314 | 0.831 (inactive) | 0.982 (inactive) | 1.51
[N-]=[N+]=Nc1ccccc1C[C@]1(C(N)=O)COC(c2ccc(OCCCO)cc2)=N1 | -0.142 (inactive) | 0.146 | 24.7 (active) | 9.16 (active) | 1.56 (inactive) | 0.0294 (inactive) | 1.84 | -2.14 (inactive) | -1.48 (inactive) | -2.48
COc1cccc(C)c1NC(=O)O[C@H]1[C@H](OC(=O)Nc2ccc3c(c2)OCO3)[C@H](OC(=O)Nc2ccc3c(c2)OCO3)[C@@H](OC)O[C@@H]1CO | -0.66 (inactive) | 0.855 | 10.7 (active) | 1.4 (inactive) | 1.14 (inactive) | 0.691 (inactive) | -0.0632 | -1.52 (inactive) | -0.848 (inactive) | -1.37
COCCOC(=O)N1C(=O)[C@@]2(c3cc(C#CC4(O)CCCCCC4)ccc31)[C@H](C(N)=O)[C@H]1C(=O)O[C@H](c3ccccc3)[C@H](c3ccccc3)N1[C@@H]2c1ccc(OCCO)cc1 | -0.0172 (inactive) | 0.0861 | 3.59 (inactive) | 1.45 (inactive) | 0.843 (inactive) | 1.01 (inactive) | 0.0826 | 1.52 (inactive) | 0.984 (inactive) | 0.923
CCCCC(=C=CC[C@@H](O)c1ccccc1OCCO)C[C@@H](O)c1ccccn1 | 0.142 (inactive) | -0.0192 | 11.3 (active) | 1.51 (inactive) | 1.02 (inactive) | 0.894 (inactive) | -0.261 | 1.32 (inactive) | -0.281 (inactive) | -1.41
O=C1OCCC/C=C\[C@H]2OC34C=CCN(Cc5ccccc5)C(=O)[C@H]3N(CCO)C(=O)[C@@H]4C12 (stereo not given in full) | 2.28 (inactive) | -0.0536 | 1.65 (inactive) | 0.803 (inactive) | 1.82 (inactive) | 0.671 (inactive) | 0.0012 | 1.7 (inactive) | 0.571 (inactive) | 1.68
COCCOC(=O)N1C(=O)[C@@]2(c3cc(C#CCC(C(=O)OC)C(=O)OC)ccc31)[C@H](C(N)=O)[C@H]1C(=O)O[C@H](c3ccccc3)[C@H](c3ccccc3)N1[C@@H]2c1ccccc1OCCO | 1.08 (inactive) | -0.189 | 8.08 (active) | 2.37 (inactive) | 2.67 (inactive) | 1.05 (inactive) | 4.47 | 1.02 (inactive) | 0.826 (inactive) | -1.13
COc1ccc(C(O)C2C=CC3C(=O)N(c4ccccc4)C(=O)C3N2Nc2ccccc2F)c2ccccc12 (stereo not given) | -0.462 (inactive) | 1.16 | 3.82 (inactive) | 1.71 (inactive) | 0.419 (inactive) | 1.05 (inactive) | -0.593 | -0.232 (inactive) | -1.7 (inactive) | -2.13
O=C1C[C@@](C(=O)NCC(F)(F)F)(c2ccc([N+](=O)[O-])cc2)[C@@H](c2ccc(CO)cc2I)N1CC12CC3CC(CC(C3)C1)C2 | 0.662 (inactive) | 0.383 | 22.4 (active) | 5.06 (inactive) | -0.0836 (inactive) | 0.69 (inactive) | 2.26 | 1 (inactive) | -0.564 (inactive) | 0.733
CCOC(=O)C[C@H]1[C@H](OC(=O)c2cc3ccccc3oc2=O)[C@@H](NC(=O)c2ccc(-c3ccccc3)cc2)c2cc(OCCCO)ccc2N1C(=O)Cc1ccc(OC)cc1 | -0.601 (inactive) | -0.0162 | 20.3 (active) | 5.12 (inactive) | 0.557 (inactive) | 1.04 (inactive) | -0.192 | 1.38 (inactive) | 1.08 (inactive) | 1.23
CN1C(=O)C2C=CC(C(O)c3ccc(I)cc3)N(N(c3ccccc3)c3ccccc3)C2C1=O (stereo not given) | -1.27 (inactive) | 0.193 | 3.99 (inactive) | 1.62 (inactive) | 0.537 (inactive) | 1.54 (inactive) | -1.19 | 0.461 (inactive) | 1.23 (inactive) | -0.585
COC(=O)[C@@]1(Cc2ccccc2)[C@H]2c3cc(C(=O)N(C)C)n(CCF)c3C[C@H]2CN1C(=O)c1ccccc1 | -0.81 (inactive) | 0.873 | 1.54 (inactive) | 0.322 (inactive) | 0.484 (inactive) | 0.544 (inactive) | -0.546 | 0.148 (inactive) | -1.73 (inactive) | -1.89
CCCCCCc1nc(Cc2cc(OC)c(OC)c(OC)c2)c(C)c2c1[Si](C(C)C)(C(C)C)OC2 | 1.41 (inactive) | -0.0547 | 2.71 (inactive) | -0.23 (inactive) | 0.906 (inactive) | -0.471 (inactive) | 2.51 | -0.25 (inactive) | -0.588 (inactive) | -2.37
CC(C)(C)OC(=O)N1[C@@H](C=C(Br)Br)COC1(C)C | 1.98 (inactive) | -0.147 | -0.794 (inactive) | -1.16 (inactive) | -0.884 (inactive) | -1.66 (inactive) | 0.855 | 2.82 (inactive) | 0.4 (inactive) | -0.152
CCOC(=O)C[C@H]1[C@H](OC(=O)c2ccc(-c3ccccc3)cc2)[C@@H](NC(=O)C2CCCCC2)c2cc(OCCCO)ccc2N1C(=O)Cc1ccc(OC)cc1 | -0.815 (inactive) | 0.0315 | 2.23 (inactive) | 0.166 (inactive) | -0.816 (inactive) | 0.0141 (inactive) | 0.571 | -0.289 (inactive) | 1.21 (inactive) | 0.732
[N-]=[N+]=Nc1ccccc1C[C@@]1(C(=O)NCc2ccccc2)N=C(c2ccc(OCCCO)cc2)O[C@@H]1c1ccccc1 | 0.0295 (inactive) | 1.43 | 27.6 (active) | 17.3 (active) | 1.4 (inactive) | 2.09 (inactive) | 0.308 | -1.67 (inactive) | -0.0758 (inactive) | -1.1
CC(CO)N1C(=O)[C@@H]2[C@H]3C(=O)OCC=C[C@H]3OC23C=CCN(c2ccc4ccccc4c2)C(=O)[C@@H]13 (stereo not given in full) | -0.855 (inactive) | 0.0927 | 0.201 (inactive) | 0.0537 (inactive) | 0.162 (inactive) | -0.0627 (inactive) | -0.409 | 0.405 (inactive) | 0.512 (inactive) | 1.79
C=CCNC(=O)[C@H]1[C@@H]2C(=O)O[C@@H](c3ccccc3)[C@@H](c3ccccc3)N2[C@@H](c2ccc(OCCO)cc2)[C@]12C(=O)Nc1ccc(C#Cc3ccc(OC)cc3)cc12 | -0.0405 (inactive) | -0.248 | 3.42 (inactive) | 2.19 (inactive) | 0.866 (inactive) | 1.4 (inactive) | -0.0157 | 0.87 (inactive) | 0.34 (inactive) | 1.43
COc1c(C)cc(-c2nc(-c3ccccc3)c3c(c2C)CO[Si]3(C(C)C)C(C)C)cc1C | -1.31 (inactive) | 0.0505 | 0.614 (inactive) | 0.521 (inactive) | -0.81 (inactive) | 0.261 (inactive) | 0.564 | -0.41 (inactive) | 0.529 (inactive) | -2.03
CCOC(=O)C1=CC[C@@H](c2ccccc2)N(S(=O)(=O)c2ccc(C)cc2)[C@@H]1C#N | 0.49 (inactive) | 0.082 | 4.46 (inactive) | 0.804 (inactive) | 0.0758 (inactive) | 1 (inactive) | -0.268 | 0.224 (inactive) | -0.615 (inactive) | -0.14
COC(=O)[C@]1(Cc2ccccc2CN=[N+]=[N-])N=C(c2ccc(OCCCO)cc2)O[C@@H]1c1ccccc1N=[N+]=[N-] | 0.204 (inactive) | 0.167 | 31.1 (active) | 28.4 (active) | 0.444 (inactive) | 7.23 (inactive) | -0.424 | -0.938 (inactive) | 0.298 (inactive) | 1.44
C=C(/C=C\CNS(=O)(=O)c1ccc(C)cc1)[C@H](O)[C@H]1CCCN1S(=O)(=O)c1ccccc1[N+](=O)[O-] | -0.473 (inactive) | -0.0366 | 12.1 (active) | 2.16 (inactive) | 1.03 (inactive) | 0.77 (inactive) | -0.208 | -0.264 (inactive) | -2.04 (inactive) | -1.77
COC(=O)C1=CC(CCCO)=CC(c2ccc(CN3CCCC3)cc2)N(C)C=C1C(=O)OC (stereo not given) | 0.265 (inactive) | 0.212 | 1.77 (inactive) | 0.422 (inactive) | 0.587 (inactive) | 0.155 (inactive) | -0.387 | 0.452 (inactive) | 0.225 (inactive) | 0.463
CN1C(=O)C2C=CC(C(O)c3cccs3)N(N(c3ccccc3)c3ccccc3)C2C1=O (stereo not given) | -0.822 (inactive) | 0.25 | 0.929 (inactive) | 1 (inactive) | 0.157 (inactive) | 0.556 (inactive) | -0.967 | -0.915 (inactive) | -1.84 (inactive) | -1.25
